From PubChem
Tau FP inhib – inhibitors of human tau fibril formation; P10636; K18 P301L tau heparin fibrillization, Alexa594 FP, 6 h; Potency, µM (doses to about 57.7 µM), without a hit: at the top dose activity, negative = inhibition, usual class: inhibitors; 280,000 tested, 0.39% active; AID 1468; further: potency means the concentration at half of the fitted maximal effect; nearly all actives have a fitted effect of over 55% in size
Target sequence (P10636 561-689 P618L limits assumed): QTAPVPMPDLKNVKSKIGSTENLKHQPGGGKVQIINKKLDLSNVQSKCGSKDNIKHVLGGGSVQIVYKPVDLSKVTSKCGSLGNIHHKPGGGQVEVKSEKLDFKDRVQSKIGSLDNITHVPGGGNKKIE
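K18 P301L tau (15 uM unlabeled/0.24 uM Alexa 594-labeled, final) + compound + heparin 20 uM final; 100 mM NaOAc pH 7; 6 hr 37 C; ThT 30 uM final added, 1 hr RT; FP ex 555/em 632 nm.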
G9a block – blocks human histone lysine methyltransferase G9a | G9a H3K9 monomethylation, AlphaScreen, 2 h | Potency, µM (titrated, usually from 102 µM), for the others: at the top dose activity, negative = inhibition, most hits filed as inhibitors | 350,000 tested, 8.8% active; further: potency means the concentration at half of the fitted maximal effect; nearly all actives have a fitted effect of over 75% in size
Target sequence (Q96KQ7 913-1193 limits assumed): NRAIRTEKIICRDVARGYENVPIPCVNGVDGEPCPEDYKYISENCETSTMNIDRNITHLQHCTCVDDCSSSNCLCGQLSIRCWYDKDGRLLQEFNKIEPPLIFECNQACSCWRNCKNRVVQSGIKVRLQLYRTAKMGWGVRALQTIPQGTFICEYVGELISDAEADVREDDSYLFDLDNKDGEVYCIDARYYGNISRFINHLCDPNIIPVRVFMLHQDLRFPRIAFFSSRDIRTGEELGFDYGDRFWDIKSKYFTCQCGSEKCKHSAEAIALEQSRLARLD
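Signal arises when biotinylated H3K9 peptide, once monomethylated, bridges streptavidin donor and antibody-captured acceptor beads. Enzyme at 20 nM was preincubated 15 min with test compounds; peptide 500 nM and SAM 20 uM then reacted for 2 h.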
Tau fluor cs – counter-screen for tau fibril formation inhibitors. Potency, µM (series often up to 57.7 µM), for the others: top-dose activity change, negative = decrease. 280,000 tested, 0.93% active. tau K18 P301L Alexa594 fluorescence, heparin fibrillization; further: potency means the concentration at half of the fitted maximal effect; nearly all actives have a fitted effect of over 55% in size
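Human tau K18 P301L (15 uM unlabeled, 0.24 uM Alexa 594-labeled) in 100 mM sodium acetate pH 7 with 20 uM heparin, 6 hr at 37 C. ThT 30 uM added, 1 hr ambient; Alexa 594 FP and total fluorescence read at 555/632 nm.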
FBPA coupling cs – inhibits coupling enzyme system, counter-screen for aldolase hits | coupling enzyme system counterscreen, AmpLite Red fluorescence | activity change, negative = inhibition, % at 58.2 µM, hits read low | 290,000 tested, 0.67% active; in the data active means activity change below about -30%
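Coupling enzymes only (glyceraldehyde-3-phosphate) + compound, at 57.5 uM final, 10 min RT; add substrate/coupling/AmpLite Red mix, 20 min RT; fluorescence ex 525/em 598 nm. Actives flag coupling-system interference.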
Tau fibril ThT – blocks human tau fibril formation measured by thioflavin T | Potency, µM (titrated, usually from 57.4 µM), without a hit: at the highest dose activity, negative = inhibition, usual class: inhibitors | 270,000 tested, 2.1% active | recombinant tau K18 P301L (four-repeat tau fragment), heparin-induced fibrillization, ThT fluorescence | AID 1460; further: potency means the concentration at half of the fitted maximal effect; nearly all actives have a fitted effect of over 55% in size
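K18 P301L tau (15 uM + 0.24 uM Alexa 594-tagged), heparin 20 uM, NaOAc pH 7, 6 h 37 C; ThT 30 uM, 1 h RT, ex 450/em 510 nm.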
Sfp PPTase inh – Sfp phosphopantetheinyl transferase inhibition | Q9F4F7 | Biochemical Sfp PPTase activity, qHTS | Potency, µM, without a hit: largest response in the series, negative = inhibition, most hits filed as inhibitors | 310,000 tested, 3.5% active | AID 1490;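 further: the enzyme is Sfp with the accession as filed and its product quenches rhodamine fluorescence; potency means the concentration at half of the fitted maximal effect; 0% = enzyme reaction without inhibitor and -100% = no enzyme wells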
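With Hepes-Na pH 7.6 buffer containing 10 mM MgCl2, Sfp (15 nM) modified BHQ-2-YbbR (12.5 uM) using rhodamine-CoA (5 uM). Two reads 30 minutes apart at 525/598 nm yielded each well's rate.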
Active calls of the source: *; u = inconclusive; x = no result given; ! = repeats disagree; [ ] = dose if it differs, or a comment. Most compounds without a hit are left out; they make up all but 11% or so of the library. Unless noted, the call rests on the fitted dose curve; in most records, active means well fitted curve in the direction sought with a large enough effect; inconclusive means small, poorly fitted or top-dose-only effect, or another doubt; inactive means no such curve, though single readings can be large; an effect the other way counts as inactive or inconclusive. Unless noted, on the % scale 0 is the no-effect control and ±100 the full control effect.

SMILES | Tau FP inhib | G9a block | Tau fluor cs | FBPA coupling cs | Tau fibril ThT | Sfp PPTase inh
COc1cccc(-c2cc(C(=O)N/N=C/c3ccco3)c3ccccc3n2)c1 | x | 46% | x | 0 | x | 4%
COc1cccc(CN(C)C(=O)Cc2ccc(OC)c(S(=O)(=O)N3CCOCC3)c2)c1 | x | 0%[12.7 µM] | x | x | x | x
CCOC(=O)c1[nH]c(C)c(CCC(=O)Nc2ccc(C)cc2Cl)c1C | -3% | 1%[59 µM] | 3% | x | 7% | x
O=C(/C=C/c1ccco1)Nc1ccc(Cl)c(S(=O)(=O)N2CCOCC2)c1 | -20% | 50µM* | u | -2 | -10% | u
CCn1c(=O)n(CC)c2cc(N3CCCC3)c(NC(=O)c3ccccc3)cc21 | x | 40µM* | x | -4 | x | -8%
Cc1cccnc1NC(=O)Cn1nc(-c2ccccc2)oc1=S | -3% | 50µM* | -2% | -5 | 5% | -31%
Cc1ccc(S(=O)(=O)CNC(=S)c2cccc(Cl)c2)cc1 | 4% | u | -13% | 0 | u | 14%
Fc1cccc(Nc2ncnc3sc4c(c23)CCC4)c1 | 6% | 20µM* | -28% | -1 | u | u
COCCCN1C(=O)C(=O)/C(=C(/O)c2ccc(OC(C)C)c(C)c2)C1c1ccncc1 (stereo not given) | -5% | 40µM* | 0% | 3 | -10% | 9%
CCOc1ccc(-c2nc(SCC(=O)Nc3ccc4c(c3)OCO4)c(-c3ccc(F)cc3)[nH]2)cc1 | 2% | 3%[59 µM] | u | x | u | x
O=C(Nc1nccs1)c1cccnc1Cl | x | 4% | x | 5 | x | -3%
CC(Sc1ccccc1)C(=O)N1CCN(S(=O)(=O)c2cccc(Br)c2)CC1 (stereo not given) | x | 5% | x | 2 | x | -2%
Cc1ccn2cc(-c3ccc(C)c(NS(=O)(=O)c4ccc(Cl)cc4)c3)nc2c1 | -11% | 2%[59 µM] | u | x | -5% | x
O=C(NCC1COc2ccccc2O1)c1cc(S(=O)(=O)N2CCOCC2)ccc1F (stereo not given) | x | 22µM* | x | x | x | x
Cc1[nH]c2ccccc2c1CCNC(=O)c1ccc2c(c1[N+](=O)[O-])C(=O)c1ccccc1C2=O | 1% | 7% | 8.9µM*[quencher] | -29 | u | 20%
CC1(C)Cc2c(sc(NC(=O)C(=O)N3CCCC3)c2C(=O)O)CO1 | x | x | x | x | x | -7%
CCN1CCN(c2ncnc3c2sc2nc(N4CCOCC4)c4c(c23)CCC4)CC1 | 5% | u | 1% | -2 | -3% | 11%
CCN(CC)c1ccc(S(=O)(=O)N2CCOCC2)cc1NC(=O)CSC(=S)N1CCCC1 | x | 7.9µM* | x | -2 | x | 25µM*
CCN(CC)c1ccc(S(=O)(=O)N2CCOCC2)cc1NC(=O)CN1CCN(Cc2ccccc2)CC1 | 6% | u | 1% | -3 | -11% | 79µM*
CCCN1CCC(=O)N(CCSc2ccc(NC(C)=O)cc2)CC1 | -2% | 17%[59 µM] | 0% | 3 | -4% | 6%
Cc1cc2oc(C(=O)Nc3ccc(S(=O)(=O)Nc4onc(C)c4C)cc3)cc(=O)c2cc1C | 2% | 8%[59 µM] | u | x | u | x
CCCCN(C)C(=O)C1CCN(C/C(C)=C/c2ccccc2)CC1 | -4% | 10µM* | 0% | 1 | -4% | -16%
Cc1nc(N2CCN(Cc3ccccc3)CC2)nc2c1C(=O)CC(C)C2 (stereo not given) | 0% | -2% | -4% | 4 | -15% | -6%
Cc1cccc(CN2C(=O)c3ccccc3S(=O)(=O)c3ccc(C(=O)OCC4CCCO4)cc32)c1 (stereo not given) | -7% | 7%[59 µM] | -23% | x | 4% | x
O=C(Nc1ccc(C(F)(F)F)cc1)C1(c2cccs2)CCOCC1 | -12% | -3%[59 µM] | -12% | x | 19% | x
SMILES | Tau FP inhib | G9a block | Tau fluor cs | FBPA coupling cs | Tau fibril ThT | Sfp PPTase inh
O=C(CN1CCN(c2ccc(Cl)cc2)CC1)NCc1ccccc1 | -4% | 3% | -9% | -1 | -11% | -3%
Nc1c(Nc2ccccc2)c2ccccc2oc1=O | 15% | 50µM* | -29% | 5 | -23% | -6%
COC(=O)[C@@]1(Cc2ccc(F)cc2)[C@H]2c3cc(C(=O)N(C)C)n(Cc4nc5ccccc5[nH]4)c3C[C@H]2CN1C(=O)c1ccccc1 | -5% | 50µM* | -4% | -5 | 9% | -4%
Cn1c2ccccc2c2nnc(SCC(=O)Nc3cccc(C(=O)O)c3)nc21 | x | 1% | x | 9 | x | 15%
CC(C)CN1CC[C@@]2(CCCN(S(=O)(=O)c3ccccc3)C2)C1 | x | 1%[12.7 µM] | x | 1 | x | 7%
O=C(NCc1nc2ccccc2n1Cc1ccccc1Cl)c1ccccc1 | -4% | -7%[59 µM] | -10% | x | -3% | x
COc1ccc(CNCc2cc(OC)ccc2OC)cc1 | x | 13µM* | x | -1 | x | -9%
O=C(c1cccc(F)c1)N1CCC[C@@]2(CCN(Cc3nccs3)C2)C1 | x | -3%[12.7 µM] | x | 1 | x | 19%
C#CCSc1nccc(-c2nn(-c3ccc(C)cc3)ccc2=O)n1 | 6% | -38%[12.7 µM] | -14% | 1 | -19% | 79µM*
CCC(CC)C(=O)Nc1cccc(-c2nc3ccccc3s2)c1 | u | u | u | x | -17% | x
CC(C)CNC1=CC(=O)CC(c2ccco2)C1 (stereo not given) | u | -1%[59 µM] | -21% | -10 | 28µM* | u
CCOc1ccc2nc(NC(=O)c3nc(SCc4ccc(C)cc4)ncc3Cl)sc2c1 | -8% | 3%[59 µM] | -11% | x | -10% | x
CCCC(=O)N(C1CC(C)C(C#N)(C#N)C1(C#N)C#N)N(C)C (stereo not given) | u | 7.1µM* | -1% | 0 | u | 1.8µM*
S=c1[nH]nc(COc2ccccc2)n1/N=C/c1ccc(Br)cc1 | x | 20µM* | x | -3 | x | 63µM*
CCOC(=O)c1ccc(NC(=O)c2nc[nH]c2C(=O)N[C@@H](C)C(=O)OC(C)(C)C)cc1 | u | -1%[12.7 µM] | u | 5 | 13% | 15%
CCCN1C(=O)/C(=C\C=C2/Sc3ccccc3N2CC)SC1=S | -4% | u | 17% | 4 | u | -14%
COc1ccc(-n2c(-c3ccc(Cl)cc3)c[nH]c2=S)cc1 | x | u | x | 4 | x | 56µM*
CCN1C(=O)/C(=C\c2ccco2)C(C(=O)OC)=C1C | -4% | u | -6% | 2 | u | 6%
CCOC(=O)Cn1c(=O)oc2cc(S(=O)(=O)N3CCN(c4cccc(C)c4)C(C)C3)ccc21 (stereo not given) | 0% | -10%[59 µM] | -24% | x | -1% | x
S=C(NCCC(c1ccccc1)c1ccccc1)Nc1ccc(Cl)cc1 | 14µM* | 31% | 8.9µM*[quencher] | 0 | 15% | 20%
COc1ccc(OCC(=O)NCc2ccc3c(c2)CCN3C(=O)c2cccc(C)c2)cc1 | 5% | -14%[59 µM] | -4% | x | -13% | x
CCN(CC)CCOc1ccccc1C(C)=O | -2% | 11µM* | -2% | 0 | -3% | -15%
COc1ccc(-n2c(Cc3cccn3C)nnc2SCC(=O)Nc2ccc(F)cc2)cc1 | 0% | 35µM* | 0% | 3 | -1% | -16%
Cc1cccc(-c2nnc(NC(=O)c3ccc(Cl)cc3)o2)c1 | -1% | 8.9µM* | -4% | -2 | -6% | 16%
COCCCNC(=S)N/N=C/c1ccc(OC)c(Br)c1 | 1% | 27%[59 µM] | -22% | 2 | u | 0%
